Data from PubChem BioAssay (Tox21).
Unmarked numbers belong to inactive results. Calls come from the whole dose curve; as a rule, active = well fitted curve in the direction sought with a large enough effect in the repeat runs; inconclusive = weak or mixed curves; inactive = flat fitted curve, though single readings scatter.

Experiment: qHTS assay to test for compound auto fluorescence at 590 nm (red) in HEK293 cells (AID 720679)
Settings: red autofluorescence 540/590 nm; series mostly up to 46 µM; fluorescence, % of fluorescent control: at the top concentration
In short: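 We plated HEK293 cells in 10% dialyzed FBS medium, let them adhere for 4-5 hr, then added 23 nL compound. Overnight at 37C and 5% CO2 preceded fluorescence measurement at 540/590nm.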
% is set by controls: 0 for no effect and ±100 for the full control effect.

In order of falling “fluorescence, % of fluorescent control” value:
1. O=C(Cn1c(=O)sc2ccc(Cl)cc21)N1CCN(CCO)CC1  0.625%
2. CC(CC(c1ccccc1)c1ccccc1)NC(C)(C)C (stereo not drawn)  0.262%
3. C[C@H](N)C(=O)N[C@@H](C)P(=O)(O)O  0.197%
4. COc1ccc2c(c1)OC(C)(C)C(c1ccccc1)C2c1ccc(OCCN2CCCC2)cc1 (stereo not drawn)  0.126%
5. Nc1nc2[nH]cc(CCc3ccc(C(=O)N[C@@H](CCC(=O)O)C(=O)O)cc3)c2c(=O)[nH]1  0.107%
6. NC[C@@H]1O[C@H](O[C@H]2[C@@H](O)[C@H](O[C@@H]3[C@@H](O)[C@H](N)C[C@H](N)[C@H]3O[C@H]3O[C@H](CN)[C@@H](O)[C@H](O)[C@H]3N)O[C@@H]2CO)[C@H](N)[C@@H](O)[C@@H]1O  0.0206%
7. CC[C@@H](C(=O)[C@@H](C)[C@@H](O)[C@H](C)[C@@H]1O[C@@H]([C@@H](CC)C(=O)O)CC[C@@H]1C)[C@H]1O[C@]2(C=C[C@@H](O)[C@]3(CC[C@@](C)([C@H]4CC[C@](O)(CC)[C@H](C)O4)O3)O2)[C@H](C)C[C@@H]1C  -0.108%
8. CCCCCC(O)/C=C/C=O (stereo not drawn)  -0.117%
9. C=C1CC[C@H](O)CC1=C/C=C1\CCC[C@]2(C)[C@@H]([C@H](C)CCCC(C)(C)O)CC[C@@H]12  -0.198%
10. OC[C@H]1OC([S-])[C@H](O)[C@@H](O)[C@@H]1O.[Au+] (stereo partly drawn)  -0.254%
11. CCCCCCOc1ccc(C(=N)N(CCCC)CCCC)c2ccccc12  -1.1%
12. O=C(COc1ccc(Cl)cc1)OCCNC12CC3CC(CC(C3)C1)C2  -1.25%

In the case of `CCOC(=O)Oc1c(OC)cc(C(=O)O[C@@H]2C[C@@H]3CN4CCc5c([nH]c6cc(OC)ccc56)[C@H]4C[C@@H]3[C@H](C(=O)OC)[C@H]2OC)cc1OC`, the “fluorescence, % of fluorescent control” value is reported as -0.0775% [at 18.6 µM].
